In all, about 360,000 compounds went through this assay and about 11,000 (3.1%) were called active. Another 2% or so got no clear call; they are omitted. Shown is part of a subset that was picked to be rich in actives. A number with no mark means an inactive call. Rule as the data show it: active = fluorescence intensity above about 16000; inconclusive = no clear call, values can overlap the other calls; inactive = below that.
experiment: compound fluorescence in toxin protease inhibitor counterscreen, primary screen, artefact control for toxin protease inhibitor project, biochemical, multiplex microsphere, HTS (AID 624483); settings: compound autofluorescence counterscreen, microsphere flow cytometry; active compounds read high

Row | SMILES | fluorescence intensity
1 | O=S(=O)(NC1CC1)c1ccc(F)c(F)c1 | 5500
2 | CCn1c(=O)cc(SCC(=O)NCc2ccc3c(c2)OCO3)c2ccccc21 | 23400 (active)
3 | O=C(O)c1ccc(F)c(S(=O)(=O)Nc2ccccc2)c1 | 9990
4 | C=CCn1c(SCn2nnc3ccccc3c2=O)nnc1-c1ccc(Cl)cc1 | 15200
5 | COc1ccc(CN2CN(C3CCCC3)CSC2=S)cc1 | 3230
6 | CCC(=O)Nc1nnc(S(=O)(=O)N(CC(C)C)c2ccccc2)s1 | 3230
7 | COc1ccc(C2CC(c3ccccc3)=NN2C(=O)COC(=O)COc2ccccc2)cc1 (centres undefined) | 4620
8 | CN(CC1CCCN(CCc2cccc(C(F)(F)F)c2)C1)C(=O)c1ccc2nc[nH]c2c1 (centres undefined) | 5960
9 | C=CCc1cccc2cc(C(=O)N3CCN(C(=O)OCC)CC3)c(=O)oc12 | 19200 (active)
10 | O=C(Nc1c(-c2ccccc2)nc2c(Br)cc(Br)cn12)c1ccco1 | 3100
11 | CCOC(=O)N1CCC(NC(=O)Cc2cn(C)c3ccccc23)CC1 | 2810
12 | Fc1cccc(Cc2c(-c3ccc(Cl)cc3)nc3ccc(Cl)cn23)c1 | 8180
13 | O=C(NCCCNC(=O)c1ccccc1Cl)c1cnccn1 | 4420
14 | O=C(CSc1nnc2scc(-c3ccc(F)cc3)n12)NCc1ccco1 | 7830
15 | Clc1ccccc1Nc1nc(NCc2cccs2)nc2ccsc12 | 2970
16 | C=CCNC(=O)c1cc2nc(C3CC3)cc(C(F)F)n2n1 | 17500 (active)
17 | NC(=O)CSC1=Nc2ccccc2C2=NC(CCC(=O)NCc3ccc(F)cc3)C(=O)N12 (centres undefined) | 3100
18 | CCn1c(SCC(=O)NC2CC2)nnc1-c1ccncc1 | 4270
19 | COc1ccc(NC(=O)C2Cc3c(-c4ccc5c(c4)OCO5)ccnc3O2)cn1 (centres undefined) | 2850
20 | COC(=O)c1ccc2nc(-c3cccc(Br)c3)c(Cc3ccccc3C(F)(F)F)n2c1 | 5960

Row | SMILES | fluorescence intensity
21 | CC(=O)Nc1ccc(CNc2nc(NCCN(C)C)nc3cc(-c4ccccc4)sc23)cc1 | 3970
22 | O=C(c1ccc(CN2CCOCC2)cc1)N1CCN(c2ccccc2F)CC1 | 3620
23 | N#Cc1ccc(-c2ccc3nccn3c2)cc1 | 3660
24 | CN(C)/C=C/C(=O)c1cnc2sccn2c1=O | 4610
25 | O=C1c2ccccc2C(O)N1Cc1ccccc1 (centres undefined) | 11200
26 | O=C(CN1CCN(C(=O)c2ccco2)CC1)Nc1ccc2c(c1)OCO2 | 2540
27 | CC1(C)Cc2ccccc2-c2nc(CN3CCOCC3)[nH]c(=O)c21 | 22300 (active)
28 | Cc1ccc(-c2nc3c(C)cc(Br)cn3c2Cc2ccccc2)cc1 | 4960
29 | N#CC1=C(N)Oc2cc(N)ccc2C1c1ccccc1 (centres undefined) | 4230
30 | CCC(=O)N1Cc2cc(C(=O)NCc3cccc(F)c3)nc(-c3cccc(C4=CCCC4)c3)c2[C@H]1CCO | 5960
31 | O=C(CSc1nc2ccccc2o1)N1CCN(c2ccc(Cl)cc2)CC1 | 6400
32 | Cc1ccc(N2C(=O)C3C(c4ccccc4)(C2=O)C3(c2ccccc2)c2ccccc2)cc1 (centres undefined) | 22200 (active)
33 | Cc1c(C(=O)NCc2ccc(C#N)cc2)sc(=O)n1Cc1ccc(C(=O)N(C)C)cc1 | 4330
34 | CCOC(=O)C1CCCCN1Cc1ccc(OC)c(OC)c1OC (centres undefined) | 21900 (active)
35 | CN(C(=O)CN1CCN(c2cc(-c3ccc(OCc4ccccc4)cc3)ncn2)CC1)c1ccccc1 | 2960
36 | COc1ccc(Cl)cc1NC(=O)CN(C)C(=O)CNC(=O)C12CC3CC(CC(C3)C1)C2 | 22500 (active)
37 | O=C(Nc1ccccc1)c1ccccc1Br | 3570
38 | COc1ccc(NC(=O)CSc2nc3ccccc3c(=O)n2C)cc1 | 3680
39 | CCc1nc2c(OCCc3cccc(OC)c3)cccn2c1N(C)C(=O)c1ccc(C)cc1 | 3510
40 | CCC1CCCCN1S(=O)(=O)Cc1ccccc1Cl (centres undefined) | 5020

Row | SMILES | fluorescence intensity
41 | CSc1ccc(CN2CCC2(C)C(=O)Nc2ccc(C)c(O)c2)cc1 (centres undefined) | 3540
42 | CNC[C@H]1OCc2cnnn2CCCC(=O)N([C@H](C)CO)C[C@@H]1C | 4160
43 | CCOC(=O)C1=CN(Cc2ccc(Br)cc2)S(=O)(=O)N(C)C1C (centres undefined) | 2790
44 | COc1cccc(CNC(=O)COc2cc(O)c3c(c2)OC(C)(C)CC3=O)c1 | 5480
45 | O=C(NCc1cccs1)c1ccc(Br)o1 | 2540
46 | COc1ccc(NC(=S)N2CCc3cc(OC)c(OC)cc3C2)cc1 | 5760
47 | O=C(NCC12CC3CC(C1)CC(CNC(=O)N1CCCC1)(C3)C2)N1CCCC1 | 16800 (active)
48 | Cc1ccc(NS(=O)(=O)c2ccc(C(C)(C)C)cc2)cn1 | 3470
49 | CCN(CCN(C)C)C(=O)c1ccc2nc(C)c(N(C)C(=O)CCc3ccccc3)n2c1 | 3720
50 | O=C(C1CCCO1)N1CCC(c2nc3ccccc3[nH]2)CC1 (centres undefined) | 9970
51 | Cc1c(C(=O)NCC2CC2)sc(=O)n1Cc1cccc(F)c1 | 5240
52 | CCCCc1c(-c2ccc(Br)cc2)ncn1CCc1ccccc1OC | 5930
53 | Cc1ccccc1OCC(=O)NCC(=O)OCC(=O)c1ccc2ccccc2c1 | 10600
54 | CC(=O)N1C[C@@H](CO)[C@@H](N(C)C(=O)c2ccco2)C[C@H]1c1ccccc1 | 6130
55 | CCCS(=O)(=O)NC(=O)C1(C)CCCN(C(=O)c2cc(C)on2)C1 (centres undefined) | 3970
56 | COc1ccc(-c2csc(N3CCN(Cc4ccc5c(c4)OCO5)CC3)n2)cc1 | 23000 (active)
57 | COc1ccc(OC)c(C(=O)c2coc3ccc(O)c(CN4CCOCC4)c23)c1 | 22400 (active)
58 | CCCCN(C1CCS(=O)(=O)C1)S(=O)(=O)c1ccc(C(C)C)cc1 (centres undefined) | 5460
59 | O=C(CN1C(=O)NC(Cc2ccccc2)(Cc2ccccc2)C1=O)NCC1CCCCC1 | 20200 (active)
